Assay results: PubChem BioAssay AID1159580 (chemical genetic matrix, 2015)
The campaign covered roughly 5,500 compounds. About 2,000 (36%) were called active. Inconclusive results (about 18%) are left out. Cut-off read from the data, not from the text of the source: active = normalized growth mostly below about 0.91 (no sharp cut-off); inconclusive = no clear call, values can overlap the other calls; inactive = mostly above about 0.92. Some of the results follow.

Test: chemical genetic growth profiling, strain panel (AID 1159580);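 note: tested at 20 µM; growth read once vehicle control cultures reached saturation at 30 °C; 1 = growth at the plate median or of vehicle wells; lower values mean less growth of the strain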
Settings: growth OD
[1] = S. cerevisiae deletion strains, locus YGR078C, strain PAC10, active compounds read low
[2] = S. cerevisiae deletion strains, locus YJR075W, strain HOC1, active compounds read low
[3] = S. cerevisiae deletion strains, locus YMR307W, strain GAS1, active compounds read low
[4] = S. cerevisiae deletion strains, locus YNL153C, strain GIM3, active compounds read low
[5] = S. cerevisiae deletion strains, locus YNL322C, strain KRE1, active compounds read low
[6] = S. cerevisiae deletion strains, locus YPL241C, strain CIN2, active compounds read low

Measured: normalized growth

CC(C)(Sc1ccc(CCN(CCCCC2CCCCC2)C(=O)NC2CCCCC2)cc1)C(=O)O
inactive: S. cerevisiae deletion strains, locus YAL040C, strain CLN3, active compounds read low 1.06 | S. cerevisiae deletion strains, locus YCL061C, strain MRC1 (second series), active compounds read low 0.994 | S. cerevisiae deletion strains, locus YDR363W, strain ESC2, active compounds read low 1.01 | S. cerevisiae deletion strains, locus YER002W, strain NOP16, active compounds read low 1.01 | [1] 1.03 | [2] 1.01 | [3] 0.994 | [4] 0.986 | S. cerevisiae deletion strains, locus YNL175C, strain NOP13, active compounds read low 1.01 | S. cerevisiae deletion strains, locus YNL197C, strain WHI3, active compounds read low 1.02 | S. cerevisiae deletion strains, locus YNL224C, strain SQS1, active compounds read low 1 | [5] 0.994 | S. cerevisiae deletion strains, locus YOR083W, strain WHI5 (second series), active compounds read low 0.98 | [6] 1

CC(C)(C)S(=O)(=O)/C(C#N)=C/c1ccc(F)cc1F
inactive: S. cerevisiae deletion strains, locus YAL013W, strain DEP1, active compounds read low 0.995 | S. cerevisiae deletion strains, locus YBR229C, strain ROT2, active compounds read low 0.999 | S. cerevisiae deletion strains, locus YDL101C, strain DUN1, active compounds read low 1 | S. cerevisiae deletion strains, locus YDL134C, strain PPH21, active compounds read low 1.01 | S. cerevisiae deletion strains, locus YDR150W, strain NUM1, active compounds read low 0.947 | S. cerevisiae deletion strains, locus YEL061C, strain CIN8, active compounds read low 1.02 | [1] 0.999 | S. cerevisiae deletion strains, locus YHR030C, strain SLT2, active compounds read low 1.08 | S. cerevisiae deletion strains, locus YHR087W, strain rtc3, active compounds read low 1.01 | S. cerevisiae deletion strains, locus YJL187C, strain SWE1, active compounds read low 1 | S. cerevisiae deletion strains, locus YJR043C, strain POL32, active compounds read low 1.01 | [2] 0.987 | S. cerevisiae deletion strains, locus YKL190W, strain CNB1, active compounds read low 1.02 | S. cerevisiae deletion strains, locus YLR039C, strain RIC1, active compounds read low 0.962 | S. cerevisiae deletion strains, locus YLR058C, strain SHM2 (second series), active compounds read low 0.987 | S. cerevisiae deletion strains, locus YLR085C, strain ARP6, active compounds read low 1.06 | S. cerevisiae deletion strains, locus YLR262C, strain YPT6, active compounds read low 0.954 | S. cerevisiae deletion strains, locus YML094W, strain GIM5, active compounds read low 1.03 | S. cerevisiae deletion strains, locus YMR219W, strain ESC1, active compounds read low 0.989 | S. cerevisiae deletion strains, locus YMR263W, strain SAP30, active compounds read low 0.977 | [3] 1.01 | S. cerevisiae deletion strains, locus YNL128W, strain TEP1, active compounds read low 1.01 | [4] 1.01 | S. cerevisiae deletion strains, locus YNL298W, strain CLA4 (second series), active compounds read low 1.03 | [5] 0.994 | S. cerevisiae deletion strains, locus YNR030W, strain Alg12, active compounds read low 1.01 | S. cerevisiae deletion strains, locus YPL055C, strain LGE1, active compounds read low 0.919 | [6] 1.03 | S. cerevisiae deletion strains, locus YPR135W, strain CTF4, active compounds read low 1.05 | S. cerevisiae strains, strain wild type, active compounds read low 1.03
